Shown is part of a subset that was picked to be rich in hits.
YopH inh = YopH (Yersinia) phosphatase inhibition; fluorescence Ex485/Em525; hit rate 0.16% among 140,000; inhibition, % (test concentration not listed); in the data active = inhibition above about 50%
Hits are given with their value.

Screening O=C(Nc1ccc(Cl)cn1)c1cc(S(=O)(=O)N2CCCCC2)ccc1Cl returned YopH inh inactive.
CC(C)=C(C#N)c1nc2ccccc2s1 was read as YopH inh inactive.
Screening CCOC(=O)c1nn(-c2ccccc2)c(C#N)c1NC(=O)c1nn(CC)cc1Br returned YopH inh inactive.
`[O-]/[N+](=C\c1ccc(OC(F)F)cc1)c1ccccc1` gave YopH inh 55.
Fc1ccc(/C=N/Nc2ccccn2)cc1 was read as YopH inh inactive.
Screening CN(C(=O)Nc1ccccc1)C1CCS(=O)(=O)C1 (stereo not drawn) returned YopH inh inactive.
For Cc1ccc(-c2[nH]nc3c2C(c2ccc(OC(=O)N4CCOCC4)cc2)C(C#N)=C(N)O3)cc1 (stereo not drawn) the results were YopH inh inactive.
Screening CC(NC(=O)/C(=C/c1ccc(OC(F)F)cc1)c1ccccc1)c1ccccc1 (stereo not drawn) returned YopH inh inactive.
For COc1ccccc1N1C(C)=CC(=C(C#N)c2nc3ccccc3s2)C=C1C the results were YopH inh 70.
`CC(=O)NC1=C(N(C)C2CCS(=O)(=O)C2)C(=O)c2ccccc2C1=O` (stereo not drawn) gave YopH inh 74.
Screening Cc1ccc2nc(SCc3cccc([N+](=O)[O-])c3)nc(C)c2c1 returned YopH inh inactive.
For COC(=O)c1ccc(Cn2nc(C)c(Br)c2C)cc1 the results were YopH inh inactive.
Screening CC(=O)Nc1c(NC(C)C)c2ccccc2oc1=O returned YopH inh inactive.
`O=c1[nH]c(/C=C/c2ccccc2[N+](=O)[O-])nc2ccccc12` gave YopH inh inactive.
`Cn1c(=O)n(CC(=O)N2CCN(c3nnc(-c4ccccc4)c4ccccc34)CC2)c2ccccc21` gave YopH inh inactive.
For O=C(NCc1ccncc1)c1c(F)c(F)c(F)c(F)c1F the results were YopH inh inactive.
Screening FC(F)Oc1ccc(NC(=S)NCc2ccccc2)cc1 returned YopH inh inactive.
`CCN(CC)CCCNC(=O)Cn1cc2c(n1)CCC(C)C2` (stereo not drawn) gave YopH inh inactive.
`O=C1CC(=O)N(CCc2ccccc2)C(=O)N1CCc1ccccc1` gave YopH inh inactive.
COC(=O)c1[nH]c2cc(OC)c(OC)cc2c1NC(=O)Oc1ccccc1 was read as YopH inh inactive.
`CN(C)c1ccc(/C=[N+](\[O-])C2N(c3ccccc3)C(=S)SC2(C)C)cc1` (stereo not drawn) gave YopH inh inactive.
Screening COc1cccc(-c2cc(C(=O)NCCN3CCOCC3)no2)c1 returned YopH inh inactive.
For [O-]/[N+](=C\c1ccncc1)c1ccccc1 the results were YopH inh 59.
`COc1cccc(N2CCN(C3OC(=O)c4ccccc43)CC2)c1` (stereo not drawn) gave YopH inh inactive.
`C=CCNc1nc(NCCN2CCOCC2)nc(OC)n1` gave YopH inh inactive.
Screening C=CCn1cc(C(=O)NCC2CCCO2)c(=O)c2cc(S(=O)(=O)N3CCCCCC3)ccc21 (stereo not drawn) returned YopH inh inactive.
`O=C(c1ccccc1)c1ccncc1` gave YopH inh inactive.
For CCOC(=O)CN1C(=O)N[C@@H](c2ccccc2)C(C(C)=O)=C1C the results were YopH inh inactive.
`COC(=O)c1ccc(/C(O)=C(\C#N)c2nc3ccccc3s2)cc1` gave YopH inh inactive.
Screening CCOC(=O)c1c(NC(=O)c2c(Br)cnn2C)c(C#N)nn1-c1ccccc1 returned YopH inh inactive.
Screening CC1=CC(=C(C#N)c2nc3ccccc3s2)C=C(C)N1c1ccc(F)cc1 returned YopH inh 65.
`CC(C)(C)C(=O)Oc1cc(N)n(S(=O)(=O)c2ccccc2)n1` gave YopH inh inactive.
`[O-]/[N+](=C/c1ccc(F)cc1)c1ccccc1` gave YopH inh 53.
`COc1cc(C=C(c2nc3ccccc3s2)c2nc3ccccc3s2)cc(OC)c1O` gave YopH inh inactive.
`Cc1ccc(OC/C(O)=C(\C#N)c2nc3ccccc3s2)cc1` gave YopH inh inactive.
Screening CCOC(=O)c1c(NC(=O)c2nn(CC)cc2Br)c(C#N)nn1-c1ccccc1 returned YopH inh 52.
c1ccc(-c2cn3c(n2)SCC3)cc1 was read as YopH inh inactive.
`O=C(Nc1cccc([N+](=O)[O-])c1)c1ccncc1` gave YopH inh inactive.
O=C(O)c1ccc(S(=O)(=O)c2ccccc2)cc1 was read as YopH inh inactive.
Screening CN(C(=O)c1ccccc1C(=O)c1ccccc1)C1CCS(=O)(=O)C1 (stereo not drawn) returned YopH inh inactive.
`O=C1C=CC(=O)C(C2=C3C(=O)N(CCc4ccccc4)CC(=O)N3CCC2)=C1` gave YopH inh 67.
For Oc1ccc(-c2cn3c(n2)SCC3)cc1 the results were YopH inh inactive.
`O=C1CCCCCN1Cc1ccccc1` gave YopH inh inactive.
`O=C(NCCCN1CCOCC1)c1ccc(Sc2ccccc2Cl)c([N+](=O)[O-])c1` gave YopH inh inactive.

From PubChem
